# In PubChem BioAssay:
# Inconclusive results are not listed. Calls of active or inactive are those of the source.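 How the source made its calls, unless noted: active means compound raises insulin release from rat beta cells at 5 mM glucose, no numeric limit stated; inactive means the rest.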
# Columns and labels:
# [1] = stimulators of nuclear beta-catenin in C2C12, primary screen, imaging, WNT3A-conditioned medium, mouse C2C12, NPC library (AID 1117326; in the data active means nuclear beta-catenin stimulation mostly above about 4.2%, no sharp cut-off; inactive means mostly below about 10%); conditions: stronger effect = higher value
# [2] = stimulators of insulin release from INS-1E, primary screen, cell-based, 5 mM glucose, NPC library (AID 1117329); conditions: rat INS-1E insulin secretion, at 10 µM, stronger effect = higher value
# [3] = growth inhibition of GSK3B-pretreated HCT116 cells – cell-based, CellTiter-Glo, 0.2 to 20 µM (AID 1117336;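 active means compounds lowering colon cancer cell viability after pretreatment blocking the GSK3B kinase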); conditions: HCT116 viability after GSK3B inhibitor, at 20 µM, stronger effect = higher value
# [4] = inhibition of endothelial tube formation, primary screen, imaging, VEGF stimulated, CD31 staining, tube area, NPC library (AID 1117340;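 active means compound that reduces growth-factor-driven endothelial tube area in a mixed cell culture, no cutoff stated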); conditions: VEGF-stimulated ADSC/ECFC co-culture, at 10 µM, stronger effect = higher value
# [5] = glucagon-like peptide 1 release enhancers, primary assay, NCI-H716 cell line, NPC library (AID 1117341;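 active means compound raises GLP1 secretion from the human gut endocrine cells, with no numeric limit stated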); conditions: NCI-H716 cells, at 10 µM, stronger effect = higher value
# [6] = HCT116 colon cancer cell growth inhibition, primary screen, CellTiter-Glo luminescence, NPC library (AID 1117342;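 active means compounds that lower survival of HCT116 colon cancer cells in the luminescence readout, no numeric limit stated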); conditions: at 20 µM (top of the series)
# [7] = CellTiter-Glo luminescent readout of SW480 viability loss, NPC library primary (AID 1117343;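 active means compounds that lower viability of the colon cancer cells in the luminescence readout, with no numeric limit stated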); conditions: CellTiter-Glo luminescence; at 20 µM (top of the series) unless noted
# [8] = decreased DLD-1 cellular survival, CellTiter-Glo luminescent readout, NPC compound collection, primary HTS (AID 1117346;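 active means compounds that lower survival of DLD-1 colon cancer cells in the luminescence readout, no cutoff given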); conditions: DLD-1 viability, CellTiter-Glo luminescence; at 20 µM (top of the series)
# [9] = molecular target: NAD(+) hydrolase SARM1 (Homo sapiens) (UniProt Q6SZW1); experiment: SARM1 TIR NADase inhibitors, cell lysate, NAD-Glo luminescence (AID 1508614;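 active means compound whose remaining NAD level is above about 45 nM, limit read from the data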); conditions: SAM-TIR HEK293T lysate NADase, at 1 µM, stronger effect = higher value
# Sequence of NAD(+) hydrolase SARM1 (Homo sapiens) (Q6SZW1 whole entry, looked up): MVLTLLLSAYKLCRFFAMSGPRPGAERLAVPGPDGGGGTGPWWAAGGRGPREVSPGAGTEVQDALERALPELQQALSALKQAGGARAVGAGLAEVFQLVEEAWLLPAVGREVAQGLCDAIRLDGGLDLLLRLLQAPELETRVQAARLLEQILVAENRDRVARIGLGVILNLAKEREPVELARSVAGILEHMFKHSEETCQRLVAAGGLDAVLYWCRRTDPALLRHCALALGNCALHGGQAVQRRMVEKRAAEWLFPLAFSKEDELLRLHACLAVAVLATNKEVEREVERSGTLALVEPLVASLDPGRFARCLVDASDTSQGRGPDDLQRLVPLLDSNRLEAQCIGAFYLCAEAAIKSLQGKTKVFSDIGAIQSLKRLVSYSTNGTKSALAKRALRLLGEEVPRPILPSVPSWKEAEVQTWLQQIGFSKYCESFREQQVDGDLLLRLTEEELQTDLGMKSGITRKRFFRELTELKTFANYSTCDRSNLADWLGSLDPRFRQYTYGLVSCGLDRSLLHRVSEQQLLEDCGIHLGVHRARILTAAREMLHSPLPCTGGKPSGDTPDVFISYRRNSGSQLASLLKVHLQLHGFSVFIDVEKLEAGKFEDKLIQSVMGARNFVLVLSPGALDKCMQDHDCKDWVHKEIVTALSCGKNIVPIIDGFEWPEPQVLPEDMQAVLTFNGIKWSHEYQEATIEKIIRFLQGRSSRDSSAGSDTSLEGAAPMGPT
# [10] = sensitizers of A549 cells to miR-34 induction, primary screen, imaging, A549 dox-inducible miR-34, nuclei and caspase counts (AID 1347080;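 active means compounds whose cell count with miR-34 switched on is under 0.7 times the count with it off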); conditions: A549 miR-34 inducible, Hoechst nuclei count, 48 h
# [11] = molecular target: Mitogen-activated protein kinase 7 (Homo sapiens) (UniProt Q13164); experiment: ERK5 transactivation activators in reporter cells, primary screen, cell-based, HTS (AID 1508626;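 active means luciferase signal above three times the same-plate solvent-only control wells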;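 further: luciferase driven by Gal4-ERK5 fusion binding five Gal4 sites before minimal TATA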); conditions: HeLa Gal4-ERK5 transactivation, 18 h, at 5 µM, stronger effect = higher value
# Sequence of Mitogen-activated protein kinase 7 (Homo sapiens) (Q13164 whole entry, looked up, the tested form may be a part): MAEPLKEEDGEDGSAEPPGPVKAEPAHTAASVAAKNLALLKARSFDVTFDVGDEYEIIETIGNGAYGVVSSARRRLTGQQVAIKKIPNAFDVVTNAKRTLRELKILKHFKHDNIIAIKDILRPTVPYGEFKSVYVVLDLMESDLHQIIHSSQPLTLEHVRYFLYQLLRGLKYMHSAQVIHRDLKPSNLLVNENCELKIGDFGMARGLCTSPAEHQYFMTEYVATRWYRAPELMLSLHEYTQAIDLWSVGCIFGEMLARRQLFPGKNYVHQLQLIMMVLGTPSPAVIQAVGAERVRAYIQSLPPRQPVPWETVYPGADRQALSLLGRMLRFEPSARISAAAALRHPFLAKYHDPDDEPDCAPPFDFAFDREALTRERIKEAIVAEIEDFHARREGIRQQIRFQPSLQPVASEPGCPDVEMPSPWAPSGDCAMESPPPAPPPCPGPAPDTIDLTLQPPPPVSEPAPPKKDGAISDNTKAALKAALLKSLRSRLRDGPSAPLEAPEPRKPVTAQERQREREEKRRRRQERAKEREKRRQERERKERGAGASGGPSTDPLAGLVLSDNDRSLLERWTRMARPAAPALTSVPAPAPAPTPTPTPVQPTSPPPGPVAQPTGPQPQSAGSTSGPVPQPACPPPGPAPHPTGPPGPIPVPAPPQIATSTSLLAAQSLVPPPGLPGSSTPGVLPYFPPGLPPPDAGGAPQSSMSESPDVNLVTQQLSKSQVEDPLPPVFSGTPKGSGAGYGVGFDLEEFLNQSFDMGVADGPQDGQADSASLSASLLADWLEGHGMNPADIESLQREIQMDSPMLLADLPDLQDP
# [12] = molecular target: ATP-dependent translocase ABCB1 (Homo sapiens) (UniProt P08183); experiment: MDR1 (ABCB1) efflux transporter inhibition, cell-based (AID 377; in the data active means fluorescence slope change above about 50%); conditions: MDR1-expressing cells, fluorescent substrate accumulation slope; stronger effect = higher value; concentration not given here
# Sequence of ATP-dependent translocase ABCB1 (Homo sapiens) (P08183 whole entry, looked up): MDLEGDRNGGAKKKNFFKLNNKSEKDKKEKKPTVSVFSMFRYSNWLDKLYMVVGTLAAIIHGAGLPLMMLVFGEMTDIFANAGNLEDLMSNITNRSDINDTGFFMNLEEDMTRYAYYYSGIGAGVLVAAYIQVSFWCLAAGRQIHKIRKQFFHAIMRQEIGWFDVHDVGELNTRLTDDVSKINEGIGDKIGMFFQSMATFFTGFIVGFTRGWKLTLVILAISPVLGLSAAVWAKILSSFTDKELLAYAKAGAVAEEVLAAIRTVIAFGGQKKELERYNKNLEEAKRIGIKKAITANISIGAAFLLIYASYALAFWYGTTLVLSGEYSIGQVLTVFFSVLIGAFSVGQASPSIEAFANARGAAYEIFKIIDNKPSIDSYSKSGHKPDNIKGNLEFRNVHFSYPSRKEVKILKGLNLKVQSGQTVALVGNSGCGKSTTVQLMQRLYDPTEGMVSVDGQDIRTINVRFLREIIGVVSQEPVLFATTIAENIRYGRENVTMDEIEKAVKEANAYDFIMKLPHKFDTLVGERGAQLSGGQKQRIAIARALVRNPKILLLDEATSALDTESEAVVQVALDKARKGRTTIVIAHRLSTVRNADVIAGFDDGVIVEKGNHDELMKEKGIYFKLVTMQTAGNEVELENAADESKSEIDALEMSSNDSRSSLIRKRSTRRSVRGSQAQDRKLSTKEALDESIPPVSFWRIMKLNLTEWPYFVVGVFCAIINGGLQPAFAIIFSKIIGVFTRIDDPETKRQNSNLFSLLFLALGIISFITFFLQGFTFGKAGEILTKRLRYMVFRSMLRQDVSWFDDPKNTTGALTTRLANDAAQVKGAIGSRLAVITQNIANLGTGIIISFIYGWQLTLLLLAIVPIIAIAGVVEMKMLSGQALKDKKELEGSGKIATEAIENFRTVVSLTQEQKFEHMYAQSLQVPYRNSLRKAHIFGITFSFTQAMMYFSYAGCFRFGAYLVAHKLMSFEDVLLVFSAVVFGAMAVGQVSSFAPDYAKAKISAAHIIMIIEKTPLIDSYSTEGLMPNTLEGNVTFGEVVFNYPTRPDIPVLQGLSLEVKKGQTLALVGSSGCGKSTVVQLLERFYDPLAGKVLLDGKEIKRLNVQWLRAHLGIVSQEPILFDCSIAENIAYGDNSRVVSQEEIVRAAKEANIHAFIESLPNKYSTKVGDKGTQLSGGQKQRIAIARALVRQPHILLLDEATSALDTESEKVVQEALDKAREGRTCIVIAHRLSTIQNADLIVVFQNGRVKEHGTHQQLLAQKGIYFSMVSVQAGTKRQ
# [13] = hESC survival regulators, cell-based (AID 493140; call rule not given here;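 further: cells exposed to compounds for four days before counting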); conditions: human embryonic stem cell survival screen; stronger effect = higher value
Structure (SMILES),nuclear beta-catenin stimulation ([1]; at 10 µM),"nuclear beta-catenin stimulation ([1]; stimulation, at 2 µM) [%]",insulin secretion stimulation [2],viability decrease [3],tube area decrease [4],GLP1 secretion stimulation [5],inhibition of viability [6],viability decrease (inhibition) [7],viability decrease (inhibition) [8],remaining NAD [9],"fold change ([10]; stronger effect = lower value, cell number ratio, induced over uninduced)",fold change ([10]; measured here: relative caspase fold change +Dox/-Dox),"cell count ([10]; measured here: total cells with miR-34 induction, stronger effect = lower value)",cell count ([10]; measured here: total cells without miR-34 induction),luciferase signal [11],fluorescence slope change [12],survival [13]
NC(=O)N[C@@H](CCC(=O)O)C(=O)O,-0.1% (inactive),-1,0.3% (inactive),11.1% (inactive),-22.3% (inactive),-2.5% (inactive),4.1% (inactive),-6.5% (inactive),1% (inactive),10 nM (inactive),–,–,–,–,–,–,–
CCN(CC)C(=O)c1cccnc1,2.1% (inactive),-1,1.2% (inactive),6.1% (inactive),–,1.6% (inactive),14.5% (inactive),-1.1% (inactive),6.2% (inactive),10 nM (inactive),0.953 (inactive),0.829,8700,9130,–,–,–
OC[C@@H](O)[C@@H](O)[C@H](O)[C@H](O)CO,0.7% (inactive),0.6,-2% (inactive),-4.45% (inactive),4.3% (inactive),1.1% (inactive),-9.6% (inactive),40.5% (inactive),8.25% (inactive),10 nM (inactive),–,–,–,–,–,–,–
CCCC(=O)O[C@]1(C(=O)CO)CC[C@H]2[C@@H]3CCC4=CC(=O)CC[C@]4(C)[C@H]3[C@@H](O)C[C@@]21C,0.1% (inactive),1.4,1.4% (inactive),-45.5% (inactive),18.3% (inactive),3.7% (inactive),24.2% (inactive),19.8% (inactive),1% (inactive),10 nM (inactive),–,–,–,–,148 AU (inactive),–,–
CN(C)CCCO[C@@H]1[C@H]2OC(C)(C)O[C@H]2O[C@@H]1C(O)CO (stereo partly specified),-2% (inactive),-1,0.9% (inactive),24.4% (inactive),-18.7% (inactive),0.3% (inactive),55.2% (active),13.2% (inactive),66.4% (active),–,–,–,–,–,–,–,–
N[C@H]1C(O)O[C@H](CO)[C@@H](O)[C@@H]1O (stereo partly specified),-1% (inactive),1.7,1.4% (inactive),7.5% (inactive),-12.1% (inactive),-0.8% (inactive),-4.93% (inactive),-42% (inactive),-2.3% (inactive),–,–,–,–,–,84 AU (inactive),–,–
CC(C)=CCC[C@@](C)(O)[C@H]1CC=C(C)CC1,1.8% (inactive),4,3.6% (inactive),-34.3% (inactive),5% (inactive),2.7% (inactive),-4.77% (inactive),-13% (inactive),-9.9% (inactive),–,–,–,–,–,32 AU (inactive),–,–
C[C@@H]1CCC[C@H](C)N1,1.3% (inactive),1,-1.2% (inactive),-2.8% (inactive),3.6% (inactive),0.5% (inactive),-4.9% (inactive),6.2% (inactive),2.2% (inactive),–,–,–,–,–,–,9.9% (inactive),4.42 (inactive)
CC1CCC(C(C)C)C(OC(=O)c2ccccc2O)C1 (stereo unspecified),-1.1% (inactive),-2.6,-1% (inactive),–,–,-8.7% (inactive),–,–,–,–,–,–,–,–,–,–,–
CC(C)Cn1cnc2c1c(=O)n(C)c(=O)n2C,1.9% (inactive),-1.3,1.65% (inactive),0% (inactive),–,3.4% (inactive),31.9% (inactive),-1.5% (inactive),11.3% (inactive),–,–,–,–,–,–,–,–
